The panel holds about 83,000 compounds, 20% with a hit somewhere; the sample as a whole holds those more often.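 Treatment: one concentration, 48 hours, 96-well format. Scoring: percent growth, with anything below 10 considered active.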 The source made the active and inactive calls.
Assays:
Test in all cases: NCI-60 one-dose screen, 48 h (100 = growth as untreated, 0 = no growth, -100 = all killed)
Conditions in all cases: 10 µM unless noted
SK-MEL-2 melanoma = test system: SK-MEL-2 melanoma
EKVX NSCLC = test system: EKVX NSCLC
UO-31 renal = test system: UO-31 renal
TK-10 renal = test system: TK-10 renal
ACHN renal = test system: ACHN renal
A498 renal = test system: A498 renal
CCRF-CEM leukemia = test system: CCRF-CEM leukemia
MOLT-4 leukemia = test system: MOLT-4 leukemia
SR leukemia = test system: SR leukemia
RPMI-8226 leukemia = test system: RPMI-8226 leukemia
OVCAR-8 ovarian = test system: OVCAR-8 ovarian
OVCAR-5 ovarian = test system: OVCAR-5 ovarian
OVCAR-4 ovarian = test system: OVCAR-4 ovarian
SK-OV-3 ovarian = test system: SK-OV-3 ovarian
IGROV1 ovarian = test system: IGROV1 ovarian
OVCAR-3 ovarian = test system: OVCAR-3 ovarian
HS 578T breast = test system: HS 578T breast
NCI/ADR-RES ovarian = test system: NCI/ADR-RES ovarian
T-47D breast = test system: T-47D breast
SN12C renal = test system: SN12C renal

Measured: growth

CCOCc1nc2ccccc2c(=O)[nH]1
inactive: SK-MEL-2 melanoma 113% | EKVX NSCLC 95.8% | UO-31 renal 92.9% | TK-10 renal 102% | ACHN renal 105% | A498 renal 105% | CCRF-CEM leukemia 97.1% | MOLT-4 leukemia 105% | SR leukemia 103% | RPMI-8226 leukemia 102% | OVCAR-8 ovarian 103% | OVCAR-5 ovarian 106% | OVCAR-4 ovarian 113% | SK-OV-3 ovarian 108% | IGROV1 ovarian 96.6% | OVCAR-3 ovarian 109% | HS 578T breast 93.8% | NCI/ADR-RES ovarian 103% | T-47D breast 105%

Nc1ccc2c(c1)C(=O)C(=O)c1c-2nc2ccccn12
active: SK-MEL-2 melanoma -32.1% | UO-31 renal -40.8% | ACHN renal -58.8% | A498 renal -19.3% | MOLT-4 leukemia -32.8% | SR leukemia 2.06% | OVCAR-8 ovarian 8.18% | OVCAR-5 ovarian -47.4% | OVCAR-4 ovarian -95.4% | IGROV1 ovarian -40.3% | OVCAR-3 ovarian -19.8% | HS 578T breast -6.56% | T-47D breast -53.5%
inactive: EKVX NSCLC 31.5% | TK-10 renal 115% | CCRF-CEM leukemia 13.6% | RPMI-8226 leukemia 14.7% | SK-OV-3 ovarian 30.7% | NCI/ADR-RES ovarian 11.7%

O=C(Nc1cc(Br)ccn1)c1cc2cc(Nc3nc(-c4ccccc4)nc4ccccc34)ccc2oc1=O
inactive: SK-MEL-2 melanoma 90.8% | EKVX NSCLC 109% | UO-31 renal 75.4% | TK-10 renal 106% | ACHN renal 103% | A498 renal 112% | CCRF-CEM leukemia 107% | MOLT-4 leukemia 100% | SR leukemia 82.2% | RPMI-8226 leukemia 108% | OVCAR-8 ovarian 103% | OVCAR-5 ovarian 115% | OVCAR-4 ovarian 111% | SK-OV-3 ovarian 103% | IGROV1 ovarian 115% | OVCAR-3 ovarian 113% | HS 578T breast 107% | NCI/ADR-RES ovarian 113% | T-47D breast 98.3%

C=C(C)[C@@H]1CC[C@]2(C(N)=O)CC[C@]3(C)[C@H](CC[C@@H]4[C@@]5(C)CCCNC(C)(C)[C@@H]5CC[C@]43C)[C@@H]12
inactive: SK-MEL-2 melanoma 105% | EKVX NSCLC 87.5% | UO-31 renal 84.4% | TK-10 renal 107% | ACHN renal 88.9% | A498 renal 99% | CCRF-CEM leukemia 52.5% | MOLT-4 leukemia 48.9% | RPMI-8226 leukemia 13.5% | OVCAR-8 ovarian 82.1% | OVCAR-5 ovarian 82.9% | OVCAR-4 ovarian 83.6% | SK-OV-3 ovarian 87.5% | IGROV1 ovarian 84.2% | OVCAR-3 ovarian 88.8% | HS 578T breast 74.9% | NCI/ADR-RES ovarian 84.6% | T-47D breast 55.9%
active: SR leukemia 3%

C#Cc1ccccc1NC(=O)c1sc2nc3c(cc2c1N)CCCCCC3
active: OVCAR-4 ovarian -19% | HS 578T breast 8.22%
inactive: SK-MEL-2 melanoma 85.4% | SN12C renal 58.5% | UO-31 renal 50.1% | TK-10 renal 63.2% | ACHN renal 31.1% | A498 renal 68.5% | CCRF-CEM leukemia 60.7% | MOLT-4 leukemia 67.1% | SR leukemia 12.3% | RPMI-8226 leukemia 56.4% | OVCAR-8 ovarian 75.7% | OVCAR-5 ovarian 93.1% | SK-OV-3 ovarian 36.9% | IGROV1 ovarian 74.5% | OVCAR-3 ovarian 30.9% | NCI/ADR-RES ovarian 67.4% | T-47D breast 49.7%

COc1ccc2nc(-c3ccc(Cl)cc3)cc(-c3nnc(SC/C(=N/O)c4ccccc4)o3)c2c1
active: SR leukemia 7.97%
inactive: SK-MEL-2 melanoma 61.3% | EKVX NSCLC 72.8% | UO-31 renal 89.7% | TK-10 renal 75% | ACHN renal 47.5% | A498 renal 63.5% | CCRF-CEM leukemia 54.1% | MOLT-4 leukemia 52.5% | RPMI-8226 leukemia 41.3% | OVCAR-8 ovarian 49.7% | OVCAR-5 ovarian 84.2% | OVCAR-4 ovarian 16.7% | SK-OV-3 ovarian 69.6% | IGROV1 ovarian 50.8% | OVCAR-3 ovarian 34% | HS 578T breast 71.9% | NCI/ADR-RES ovarian 57.4% | T-47D breast 27%

C/C(=C\c1cnc(C)s1)[C@@H]1C[C@@H]2O[C@@H]2CCC[C@H](C)[C@H](O)[C@@H](C)C(=O)C(C)(C)[C@@H](O)CC(=O)O1
active: A498 renal 4.95% | OVCAR-3 ovarian 2.54% | NCI/ADR-RES ovarian 6.61%
inactive: SK-MEL-2 melanoma 27.5% | EKVX NSCLC 44.4% | UO-31 renal 36.4% | TK-10 renal 44.8% | ACHN renal 52.8% | CCRF-CEM leukemia 30.7% | MOLT-4 leukemia 31.7% | SR leukemia 30% | RPMI-8226 leukemia 23.2% | OVCAR-8 ovarian 48% | OVCAR-5 ovarian 38.9% | OVCAR-4 ovarian 52.5% | SK-OV-3 ovarian 24.4% | IGROV1 ovarian 38.7% | HS 578T breast 39.1% | T-47D breast 33.6%

Cc1nn(-c2ccc(-c3ccc(OC(F)(F)F)cc3)cc2)c2nc(-c3ccccc3)nc(N)c12
inactive: SK-MEL-2 melanoma 101% | EKVX NSCLC 97.7% | UO-31 renal 82.4% | TK-10 renal 89.7% | ACHN renal 100% | SR leukemia 55.6% | RPMI-8226 leukemia 118% | OVCAR-8 ovarian 93% | OVCAR-5 ovarian 98.3% | OVCAR-4 ovarian 102% | SK-OV-3 ovarian 108% | IGROV1 ovarian 99.3% | OVCAR-3 ovarian 107% | HS 578T breast 115% | NCI/ADR-RES ovarian 90.8% | T-47D breast 78.5%

COc1cc(C2=N/C(=C\c3cc4ccccc4nc3Oc3ccccc3)C(=O)N2C(=N)N)cc(OC)c1OC
inactive: SK-MEL-2 melanoma 84.7% | EKVX NSCLC 72.1% | UO-31 renal 55.3% | TK-10 renal 80.6% | ACHN renal 61.9% | A498 renal 69% | CCRF-CEM leukemia 87.3% | MOLT-4 leukemia 85.1% | SR leukemia 63.8% | RPMI-8226 leukemia 86.1% | OVCAR-8 ovarian 33.2% | OVCAR-5 ovarian 80.7% | OVCAR-4 ovarian 24.3% | SK-OV-3 ovarian 44.2% | IGROV1 ovarian 82.1% | OVCAR-3 ovarian 76.7% | HS 578T breast 33.7% | NCI/ADR-RES ovarian 52.6% | T-47D breast 49%

C=C(C)[C@@H]1CC[C@]2(C(=O)O)CC[C@]3(C)[C@H](CC[C@@H]4[C@@]5(C)C[C@@H](CC#Cc6ccccc6)C(=O)C(C)(C)[C@@H]5CC[C@]43C)[C@@H]12
inactive: SK-MEL-2 melanoma 61.1% | EKVX NSCLC 28.6% | UO-31 renal 28.9% | TK-10 renal 33.3% | ACHN renal 23.8% | CCRF-CEM leukemia 24.9% | MOLT-4 leukemia 22.3% | SR leukemia 38% | RPMI-8226 leukemia 15.3% | OVCAR-8 ovarian 26.5% | OVCAR-5 ovarian 65.4% | OVCAR-4 ovarian 41.3% | SK-OV-3 ovarian 42.9% | IGROV1 ovarian 61.1% | OVCAR-3 ovarian 17.9% | HS 578T breast 55.4% | NCI/ADR-RES ovarian 42.1% | T-47D breast 22.5%

COCCOC(=O)COc1ccc(OC)cc1
inactive: SK-MEL-2 melanoma 120% | EKVX NSCLC 96.6% | SN12C renal 99.7% | TK-10 renal 108% | ACHN renal 106% | CCRF-CEM leukemia 104% | MOLT-4 leukemia 90.7% | SR leukemia 88.2% | RPMI-8226 leukemia 97.3% | OVCAR-8 ovarian 101% | OVCAR-5 ovarian 104% | OVCAR-4 ovarian 94.2% | SK-OV-3 ovarian 112% | IGROV1 ovarian 101% | OVCAR-3 ovarian 95.4% | HS 578T breast 101% | NCI/ADR-RES ovarian 104% | T-47D breast 120%

C=C1C(=O)O[C@H]2[C@H]1CC/C(COC(=O)CCCCCCCC(=O)OC/C1=C/CC[C@@]3(C)O[C@H]3[C@H]3OC(=O)C(=C)[C@@H]3CC1)=C\CC[C@@]1(C)O[C@@H]21
active: UO-31 renal -22.1% | TK-10 renal 3.41% | ACHN renal -24.8% | CCRF-CEM leukemia 5.92% | MOLT-4 leukemia 2.39% | SR leukemia 0.728% | RPMI-8226 leukemia 3.72% | OVCAR-8 ovarian 1.92% | IGROV1 ovarian -13.3% | OVCAR-3 ovarian 2.34% | HS 578T breast 9.65% | T-47D breast -30.2%
inactive: SK-MEL-2 melanoma 59.9% | EKVX NSCLC 18.5% | A498 renal 109% | OVCAR-5 ovarian 44.4% | OVCAR-4 ovarian 26.7% | SK-OV-3 ovarian 101% | NCI/ADR-RES ovarian 28.6%

COc1cc(-c2csc(NC(=O)Nc3cc(Cl)cc(Cl)c3)n2)cc(OC)c1OC
inactive: SK-MEL-2 melanoma 75.2% | CCRF-CEM leukemia 13.5% | RPMI-8226 leukemia 13.7% | OVCAR-5 ovarian 39.1% | SK-OV-3 ovarian 14.9%
active: EKVX NSCLC 1.71% | UO-31 renal -66% | TK-10 renal -68.9% | ACHN renal -33% | SR leukemia -4.59% | OVCAR-8 ovarian 9.3% | OVCAR-4 ovarian -81.4% | IGROV1 ovarian -59.4% | OVCAR-3 ovarian -85.9% | HS 578T breast -18.2% | NCI/ADR-RES ovarian 5.24% | T-47D breast -41.5%

c1ccc(-c2n(Cc3ccc4ccccc4n3)cc[n+]2Cc2ccc3ccccc3c2)cc1
inactive: EKVX NSCLC 38.4% | ACHN renal 63.8% | OVCAR-5 ovarian 22% | OVCAR-4 ovarian 14.3% | HS 578T breast 15.1% | NCI/ADR-RES ovarian 96%
active: SK-MEL-2 melanoma -27% | TK-10 renal -0.737% | A498 renal -2.66% | CCRF-CEM leukemia 4.04% | MOLT-4 leukemia 2.42% | SR leukemia -27.4% | RPMI-8226 leukemia -2.59% | OVCAR-8 ovarian 3.17% | SK-OV-3 ovarian -12.4% | IGROV1 ovarian -15.4% | OVCAR-3 ovarian 6.21% | T-47D breast -14.7%

c1ccc(Sc2ncccn2)nc1
inactive: SK-MEL-2 melanoma 107% | EKVX NSCLC 106% | UO-31 renal 87.9% | TK-10 renal 109% | ACHN renal 98.2% | A498 renal 92.9% | CCRF-CEM leukemia 104% | MOLT-4 leukemia 98.4% | SR leukemia 95.5% | RPMI-8226 leukemia 65.6% | OVCAR-8 ovarian 100% | OVCAR-5 ovarian 101% | OVCAR-4 ovarian 98.1% | SK-OV-3 ovarian 99.4% | IGROV1 ovarian 108% | OVCAR-3 ovarian 102% | HS 578T breast 94% | NCI/ADR-RES ovarian 96.4% | T-47D breast 99.4%

Reference: PubChem BioAssay (NCI)
